Test results: the supplement of paper PMC7411054
Structures can show the parent of a compound that is named as a salt.

Legend:
Experiment in all cases: phenotypically active (imaging signature differs from DMSO and reproducible) at any of 0.3-9 uM (binary (1 = active, 0 = inactive)); higher = active
Settings in all cases: treatment time: 24 h
A549-ACTB-RAB5A = tested on: A549-ACTB-RAB5A
In short: (§1)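 Phenotypic activity depended on meeting both a deviation and a reproducibility criterion. The fifteen gene-edited A549, HepG2 and WPMY1 reporter lines were treated at 0.3, 1, 3 or 9 µM for 24 h, four wells each, then imaged live with features normalised to solvent control wells. Deviation required ≥3 of 4 wells past the 95th percentile of control Euclidean distances, and reproducibility a median replicate Pearson correlation above the 95th percentile of non-replicates.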

A549-CANX-COX4 = tested on: A549-CANX-COX4
In short: as §1

A549-GM130-SQSTM1 = tested on: A549-GM130-SQSTM1
In short: as §1

A549-TP53BP1-CLTA = tested on: A549-TP53BP1-CLTA
In short: as §1

A549-TUBA1B-RELA = tested on: A549-TUBA1B-RELA
In short: as §1

HepG2-ACTB-RAB5A = tested on: HepG2-ACTB-RAB5A
In short: as §1

HepG2-CANX-COX4 = tested on: HepG2-CANX-COX4
In short: as §1

HepG2-GM130-SQSTM1 = tested on: HepG2-GM130-SQSTM1
In short: as §1

HepG2-TP53BP1-CLTA = tested on: HepG2-TP53BP1-CLTA
In short: as §1

HepG2-TUBA1B-RELA = tested on: HepG2-TUBA1B-RELA
In short: as §1

WPMY1-ACTB-RAB5A = tested on: WPMY1-ACTB-RAB5A
In short: as §1

WPMY1-CANX-COX4 = tested on: WPMY1-CANX-COX4
In short: as §1

WPMY1-GM130-SQSTM1 = tested on: WPMY1-GM130-SQSTM1
In short: as §1

WPMY1-TP53BP1-CLTA = tested on: WPMY1-TP53BP1-CLTA
In short: as §1

WPMY1-TUBA1B-RELA = tested on: WPMY1-TUBA1B-RELA
In short: as §1

Measured: phenotypically active

COc1ccc2[nH]c(S(=O)Cc3ncc(C)c(OC)c3C)nc2c1 (stereo not given) [omeprazole]
inactive: A549-ACTB-RAB5A 0 | A549-CANX-COX4 0 | A549-GM130-SQSTM1 0 | A549-TP53BP1-CLTA 0 | A549-TUBA1B-RELA 0 | HepG2-ACTB-RAB5A 0 | HepG2-CANX-COX4 0 | HepG2-GM130-SQSTM1 0 | HepG2-TP53BP1-CLTA 0 | HepG2-TUBA1B-RELA 0 | WPMY1-ACTB-RAB5A 0 | WPMY1-CANX-COX4 0 | WPMY1-GM130-SQSTM1 0 | WPMY1-TP53BP1-CLTA 0 | WPMY1-TUBA1B-RELA 0

FC(F)OC(F)C(F)(F)F (stereo not given) [desflurane]
inactive: A549-ACTB-RAB5A 0 | A549-CANX-COX4 0 | A549-GM130-SQSTM1 0 | A549-TP53BP1-CLTA 0 | A549-TUBA1B-RELA 0 | HepG2-ACTB-RAB5A 0 | HepG2-CANX-COX4 0 | HepG2-GM130-SQSTM1 0 | HepG2-TP53BP1-CLTA 0 | HepG2-TUBA1B-RELA 0 | WPMY1-ACTB-RAB5A 0 | WPMY1-CANX-COX4 0 | WPMY1-GM130-SQSTM1 0 | WPMY1-TP53BP1-CLTA 0 | WPMY1-TUBA1B-RELA 0

C[C@]1(OC(=O)/C=C/c2ccccc2)C[C@@H](O)[C@]2(O)C=CO[C@@H](O[C@@H]3O[C@H](CO)[C@@H](O)[C@H](O)[C@H]3O)[C@@H]21 [Harpagoside]
inactive: A549-ACTB-RAB5A 0 | A549-CANX-COX4 0 | A549-GM130-SQSTM1 0 | A549-TP53BP1-CLTA 0 | A549-TUBA1B-RELA 0 | HepG2-ACTB-RAB5A 0 | HepG2-CANX-COX4 0 | HepG2-GM130-SQSTM1 0 | HepG2-TP53BP1-CLTA 0 | HepG2-TUBA1B-RELA 0 | WPMY1-ACTB-RAB5A 0 | WPMY1-CANX-COX4 0 | WPMY1-GM130-SQSTM1 0 | WPMY1-TP53BP1-CLTA 0 | WPMY1-TUBA1B-RELA 0

COC(=O)c1c(-c2cc(OC)c(OC)c(OC)c2)c2ccnc(OCc3ncccn3)c2c(=O)n1Cc1ccnc(C)c1 [T 0156 hydrochloride]
inactive: A549-ACTB-RAB5A 0 | A549-CANX-COX4 0 | A549-GM130-SQSTM1 0 | A549-TP53BP1-CLTA 0 | A549-TUBA1B-RELA 0 | HepG2-ACTB-RAB5A 0 | HepG2-CANX-COX4 0 | HepG2-GM130-SQSTM1 0 | HepG2-TP53BP1-CLTA 0 | HepG2-TUBA1B-RELA 0 | WPMY1-ACTB-RAB5A 0 | WPMY1-CANX-COX4 0 | WPMY1-GM130-SQSTM1 0 | WPMY1-TP53BP1-CLTA 0 | WPMY1-TUBA1B-RELA 0

Nc1ncnc2c1c(-c1ccc(Cl)cc1)nn2-c1cccc(-c2cnnn2Cc2cccc(-c3ccccc3)c2)c1
inactive: A549-ACTB-RAB5A 0 | A549-CANX-COX4 0 | A549-GM130-SQSTM1 0 | A549-TP53BP1-CLTA 0 | A549-TUBA1B-RELA 0 | HepG2-ACTB-RAB5A 0 | HepG2-CANX-COX4 0 | HepG2-GM130-SQSTM1 0 | HepG2-TP53BP1-CLTA 0 | HepG2-TUBA1B-RELA 0 | WPMY1-ACTB-RAB5A 0 | WPMY1-CANX-COX4 0 | WPMY1-GM130-SQSTM1 0 | WPMY1-TP53BP1-CLTA 0 | WPMY1-TUBA1B-RELA 0

CC[N+](CC)(CC)CCOc1cccc(OCC[N+](CC)(CC)CC)c1OCC[N+](CC)(CC)CC [gallamine-triethiodide]
inactive: A549-ACTB-RAB5A 0 | A549-CANX-COX4 0 | A549-GM130-SQSTM1 0 | A549-TP53BP1-CLTA 0 | A549-TUBA1B-RELA 0 | HepG2-ACTB-RAB5A 0 | HepG2-CANX-COX4 0 | HepG2-GM130-SQSTM1 0 | HepG2-TP53BP1-CLTA 0 | HepG2-TUBA1B-RELA 0 | WPMY1-ACTB-RAB5A 0 | WPMY1-CANX-COX4 0 | WPMY1-GM130-SQSTM1 0 | WPMY1-TP53BP1-CLTA 0 | WPMY1-TUBA1B-RELA 0

O=c1[nH]cnc2ccccc12
inactive: A549-ACTB-RAB5A 0 | A549-CANX-COX4 0 | A549-GM130-SQSTM1 0 | A549-TP53BP1-CLTA 0 | A549-TUBA1B-RELA 0 | HepG2-ACTB-RAB5A 0 | HepG2-CANX-COX4 0 | HepG2-GM130-SQSTM1 0 | HepG2-TP53BP1-CLTA 0 | HepG2-TUBA1B-RELA 0 | WPMY1-ACTB-RAB5A 0 | WPMY1-CANX-COX4 0 | WPMY1-GM130-SQSTM1 0 | WPMY1-TP53BP1-CLTA 0 | WPMY1-TUBA1B-RELA 0

CC[N@@+]1(C)[C@@H]2CC[C@H]1C[C@@H](OC(=O)[C@]1(c3ccccc3)CC[C@H](C(=O)O[C@H]3C[C@H]4CC[C@@H](C3)[N@+]4(C)CC)c3ccccc31)C2 [beta- Belladonnine dichloroethylate]
inactive: A549-ACTB-RAB5A 0 | A549-CANX-COX4 0 | A549-GM130-SQSTM1 0 | A549-TP53BP1-CLTA 0 | A549-TUBA1B-RELA 0 | HepG2-ACTB-RAB5A 0 | HepG2-CANX-COX4 0 | HepG2-GM130-SQSTM1 0 | HepG2-TP53BP1-CLTA 0 | HepG2-TUBA1B-RELA 0 | WPMY1-ACTB-RAB5A 0 | WPMY1-CANX-COX4 0 | WPMY1-GM130-SQSTM1 0 | WPMY1-TP53BP1-CLTA 0 | WPMY1-TUBA1B-RELA 0

CN(C)C(=N)NC(=N)N [Metformin hydrochloride]
inactive: A549-ACTB-RAB5A 0 | A549-CANX-COX4 0 | A549-GM130-SQSTM1 0 | A549-TP53BP1-CLTA 0 | A549-TUBA1B-RELA 0 | HepG2-ACTB-RAB5A 0 | HepG2-CANX-COX4 0 | HepG2-GM130-SQSTM1 0 | HepG2-TP53BP1-CLTA 0 | HepG2-TUBA1B-RELA 0 | WPMY1-ACTB-RAB5A 0 | WPMY1-CANX-COX4 0 | WPMY1-GM130-SQSTM1 0 | WPMY1-TP53BP1-CLTA 0 | WPMY1-TUBA1B-RELA 0

COc1ccc(C[C@H](C)NC[C@@H](O)c2ccc(O)c(NC=O)c2)cc1 [formoterol]
inactive: A549-ACTB-RAB5A 0 | A549-CANX-COX4 0 | A549-GM130-SQSTM1 0 | A549-TP53BP1-CLTA 0 | A549-TUBA1B-RELA 0 | HepG2-ACTB-RAB5A 0 | HepG2-CANX-COX4 0 | HepG2-GM130-SQSTM1 0 | HepG2-TP53BP1-CLTA 0 | HepG2-TUBA1B-RELA 0 | WPMY1-ACTB-RAB5A 0 | WPMY1-CANX-COX4 0 | WPMY1-GM130-SQSTM1 0 | WPMY1-TP53BP1-CLTA 0 | WPMY1-TUBA1B-RELA 0

O=C(NCCO)c1cc(C(=O)NCCO)cc(C(=O)NCCO)c1
inactive: A549-ACTB-RAB5A 0 | A549-CANX-COX4 0 | A549-GM130-SQSTM1 0 | A549-TP53BP1-CLTA 0 | A549-TUBA1B-RELA 0 | HepG2-ACTB-RAB5A 0 | HepG2-CANX-COX4 0 | HepG2-GM130-SQSTM1 0 | HepG2-TP53BP1-CLTA 0 | HepG2-TUBA1B-RELA 0 | WPMY1-ACTB-RAB5A 0 | WPMY1-CANX-COX4 0 | WPMY1-GM130-SQSTM1 0 | WPMY1-TP53BP1-CLTA 0 | WPMY1-TUBA1B-RELA 0

CC1(C)CCC(c2ccc(Cl)cc2)=C(CN2CCN(c3ccc(C(=O)NS(=O)(=O)c4ccc(N[C@H](CCN5CCOCC5)CSc5ccccc5)c(S(=O)(=O)C(F)(F)F)c4)cc3)CC2)C1 [navitoclax]
inactive: A549-ACTB-RAB5A 0 | A549-CANX-COX4 0 | A549-GM130-SQSTM1 0 | A549-TP53BP1-CLTA 0 | A549-TUBA1B-RELA 0 | HepG2-ACTB-RAB5A 0 | HepG2-CANX-COX4 0 | HepG2-GM130-SQSTM1 0 | HepG2-TP53BP1-CLTA 0 | HepG2-TUBA1B-RELA 0 | WPMY1-ACTB-RAB5A 0 | WPMY1-CANX-COX4 0 | WPMY1-GM130-SQSTM1 0 | WPMY1-TP53BP1-CLTA 0 | WPMY1-TUBA1B-RELA 0
